G9a block = blocks human histone lysine methyltransferase G9a; 350,000 compounds, 8.8% hits; Potency, µM (titrated, usually from 102 µM), for the others: top-dose activity, negative = inhibition, most hits filed as inhibitors; AID 504332; G9a H3K9 monomethylation, AlphaScreen, 2 h; Q96KQ7; also: % is scaled to controls: 0 for no effect and ±100 for the full control effect; nearly all actives have a fitted effect of over 75% in size
Target sequence (Q96KQ7 913-1193 limits assumed): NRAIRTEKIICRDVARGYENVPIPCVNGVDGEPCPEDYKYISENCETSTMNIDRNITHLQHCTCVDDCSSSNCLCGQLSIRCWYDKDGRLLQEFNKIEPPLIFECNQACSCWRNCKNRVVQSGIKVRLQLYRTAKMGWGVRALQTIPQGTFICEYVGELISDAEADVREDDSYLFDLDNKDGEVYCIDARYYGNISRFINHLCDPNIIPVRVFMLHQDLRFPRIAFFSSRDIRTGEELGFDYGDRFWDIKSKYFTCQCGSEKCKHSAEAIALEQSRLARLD
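Compounds were preincubated with 20 nM G9a for 15 min, after which biotinylated H3K9 peptide (500 nM) and SAM (20 uM) started a 2 h room-temperature reaction. Monomethylated product was quantified by antibody-based AlphaScreen chemiluminescence.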
JMJD2A Tudor = JMJD2A Tudor domain (human) inhibition; O75164; AlphaScreen JMJD2A-Tudor / H3K4me3 peptide binding; Potency, µM (titrated, usually from 114 µM), without a hit: at the top dose activity change, negative = inhibition, hits mostly inhibitors; 390,000 compounds, 4.4% hits; also: % is scaled to controls: 0 for no effect and ±100 for the full control effect; nearly all actives have a fitted effect of over 50% in size
BAZ2B inh = inhibitors of human BAZ2B bromodomain; 360,000 compounds, 4.4% hits; Potency, µM (highest dose often 114 µM), inactives show top-dose activity change, negative = inhibition, actives largely listed as inhibitors; AlphaScreen BAZ2B-H3K14Ac peptide displacement; Q9UIF8; also: % is scaled to controls: 0 for no effect and ±100 for the full control effect; nearly all actives have a fitted effect of over 60% in size
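Protein-peptide AlphaScreen: BAZ2B 50 nM, b-H3K14Ac 50 nM, 1x PBS pH 7.4 + 0.01% Tween-20. Preincubation 30 min RT; cpd 30 min RT (top 110 uM); beads 20 min RT, light-protected.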
Sfp inh = blocks B. subtilis Sfp PPTase activity; Q9F4F7; Biochemical Sfp PPTase activity, qHTS; Potency, µM, without a hit: largest response in the series, negative = inhibition, usual class: inhibitors; 310,000 compounds, 3.5% hits;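 also: the enzyme is Sfp with the accession as filed and its product quenches rhodamine fluorescence; 0% = enzyme reaction without inhibitor and -100% = no enzyme wells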
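Compounds were incubated with enzyme (final 15 nM) for 15 min at room temperature before substrate addition started the reaction. Fluorescence at 525 nm excitation, 598 nm emission was recorded immediately and after 30 minutes.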
HP1b binding inh = inhibitors of HP1-beta chromodomain binding to methylated histone tails; P83916; AlphaScreen HP1-beta / biotin-H3K9me3 peptide binding; Potency, µM (doses to about 114 µM), inactives show at the top dose activity change, negative = inhibition, hits mostly inhibitors; 390,000 compounds, 0.56% hits; AID 540317; also: nearly all actives have a fitted effect of over 70% in size
Target sequence (P83916 whole entry, looked up): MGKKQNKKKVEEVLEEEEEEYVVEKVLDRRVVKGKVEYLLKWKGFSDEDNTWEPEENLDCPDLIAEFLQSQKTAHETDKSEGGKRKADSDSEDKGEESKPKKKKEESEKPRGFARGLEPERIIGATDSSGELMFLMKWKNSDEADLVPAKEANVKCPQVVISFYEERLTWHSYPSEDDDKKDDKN
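HP1-beta protein (50 nM final) preincubated 30 min at room temperature with biotinylated H3(1-18)K9me3 peptide (50 nM) in PBS pH 7.4, 0.01% Tween-20, then compound added for 30 min. AlphaScreen streptavidin donor/nickel chelate acceptor beads (10 ug/mL final), 30 min dark, luminescence read.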
The depositor's hits bear a star; [ ] = another dose, or the depositor's remark. Hits are enriched below; roughly 12% of the tested compounds scored in any of these assays. Calls follow the shape of the dose curve; as a rule, active = well fitted curve in the direction sought with a large enough effect; inconclusive = small, poorly fitted or top-dose-only effect, or another doubt; inactive = no such curve, though single readings can be large; an effect the other way counts as inactive or inconclusive. Potency is read from the fitted curve at half-maximal effect.

For O=[N+]([O-])c1ccccc1/C=N/N1CCN(c2ccccn2)CC1 the results were G9a block inconclusive, JMJD2A Tudor inconclusive, BAZ2B inh 13µM*, Sfp inh 5% and HP1b binding inh -11%.
For Cc1nc2cnc(Nc3ccccc3)nc2n(Cc2cccs2)c1=O the results were G9a block 8%[12.7 µM] and Sfp inh -4%.
For CCn1c(C)c(C2=CCN(S(=O)(=O)c3ccccc3)CC2)c2ccccc21 the results were G9a block 40µM*, JMJD2A Tudor inconclusive, BAZ2B inh inconclusive, Sfp inh -14% and HP1b binding inh inconclusive.
CC(=O)OC[C@@H]1O[C@H](CCO/N=C\[C@@H](C)[C@H](OCc2ccccc2)C(C)C)C=C[C@@H]1OC(C)=O was read as Sfp inh 5%.
`CCCCC(=O)Nc1nnnn1CCC` gave G9a block -1%[59 µM], JMJD2A Tudor -5%, BAZ2B inh -2%, Sfp inh 3% and HP1b binding inh -15%.
For S=c1[nH]nc(-c2cc(-c3ccccc3)n[nH]2)n1/N=C/c1ccc(Br)s1 the results were G9a block 28µM*, JMJD2A Tudor inconclusive, BAZ2B inh 56µM*, Sfp inh 25µM* and HP1b binding inh inconclusive.
Screening CCCn1c(N/N=C\C=C\c2ccccc2)nc2c1c(=O)[nH]c(=O)n2C returned G9a block -44%, JMJD2A Tudor -29%, Sfp inh -24% and HP1b binding inh -4%.
Screening CC(C)Cn1c(SCc2nc3ccccc3c(=O)[nH]2)nc2ccccc2c1=O returned G9a block 2%, JMJD2A Tudor -8%, BAZ2B inh 89µM*, Sfp inh 2% and HP1b binding inh 17%.
For O=[N+]([O-])c1cccc(-c2csc(Nc3ccccc3)n2)c1 the results were G9a block 40µM*, JMJD2A Tudor inconclusive, BAZ2B inh inconclusive, Sfp inh -14% and HP1b binding inh -25%.
For CCOC(=O)c1c(-c2ccccc2)csc1NC(=O)c1cc(-c2ccc(Br)cc2)on1 the results were G9a block 6.3µM*, JMJD2A Tudor -6%, BAZ2B inh -27% and HP1b binding inh inconclusive.
For Cc1ccc(NC(=O)CSc2cn[nH]n2)cc1 the results were G9a block 50µM*, JMJD2A Tudor -11%, BAZ2B inh 3%, Sfp inh 16% and HP1b binding inh 37%.
Screening COc1ccc(C(=O)NC(C)c2nnc(SCC(=O)Nc3nc(C)cs3)n2C)cc1 (centres undefined) returned G9a block 28%[59 µM], JMJD2A Tudor -1%, BAZ2B inh 4%, Sfp inh 4% and HP1b binding inh 37%.
Screening Cn1c(=O)c2c(nc(SCC(=O)NCc3ccco3)n2C)n(C)c1=O returned G9a block 5%[12.7 µM], JMJD2A Tudor -4%, BAZ2B inh -6%, Sfp inh 24% and HP1b binding inh 14%.
Cc1[nH]c(=O)[nH]c(=O)c1/C=N/NC(=O)[C@H](C)N was read as G9a block inconclusive, JMJD2A Tudor 56µM*, BAZ2B inh 50µM*, Sfp inh 50µM* and HP1b binding inh 33%.
`COc1ccc(-c2nnn(CC(=O)Nc3ccc4c(c3)OCCO4)n2)cc1OC` gave G9a block 9%[12.7 µM], JMJD2A Tudor -8%, BAZ2B inh -4% and HP1b binding inh 23%.
For CCN(CC)CCN(C(=O)CN1C(=O)CCC1=O)c1nc2cc3c(cc2s1)OCO3 the results were G9a block inconclusive, JMJD2A Tudor -11%, Sfp inh 1% and HP1b binding inh 42%.
Screening O=c1[nH]c2ccccc2nc1Cc1ccc(Cl)cc1 returned G9a block 21%, JMJD2A Tudor 2%, BAZ2B inh 1%, Sfp inh -6% and HP1b binding inh 5%.
CC(C)(C)c1ccc(OCCCn2ccnc2)cc1 was read as G9a block 22µM*, JMJD2A Tudor 25µM*, BAZ2B inh 50µM*, Sfp inh -12% and HP1b binding inh inconclusive.
Cc1cc(OCC(O)CN2CCN(c3ccccn3)CC2)cc(C)c1Cl (centres undefined) was read as G9a block 45µM*, JMJD2A Tudor inconclusive, BAZ2B inh inconclusive, Sfp inh -14% and HP1b binding inh -8%.
Screening Fc1ccc(Nc2ccnc(-c3ccoc3)n2)cc1 returned G9a block 0%[0.501 µM] and Sfp inh inconclusive.
`O=C(CSc1n[nH]c(-c2ccccc2)n1)N1CCOCC1` gave G9a block 3%, JMJD2A Tudor 2%, BAZ2B inh inconclusive, Sfp inh 2% and HP1b binding inh 24%.
Screening COc1ccc(C2CC2/C(=N/O)c2ccccn2)cc1 (centres undefined) returned G9a block -5%, JMJD2A Tudor -21%, BAZ2B inh -36%, Sfp inh 9% and HP1b binding inh 79%.
Screening COc1ccc(-c2nc3ccc(NC(C)=O)cc3c(=O)n2Cc2cccc(Cl)c2)cc1COc1ccc(NC(C)=O)cc1 returned JMJD2A Tudor 79µM* and HP1b binding inh -5%.
`CCC1=C/C(=C/c2sc3ccccc3[n+]2CC)CC(C)(C)C1` gave G9a block 5µM*, JMJD2A Tudor 13µM*, BAZ2B inh 45µM*, Sfp inh 35µM* and HP1b binding inh -1%.
Screening Cc1cc(C)c2c(=O)n(CC(=O)NCCCN3CCOCC3)sc2n1 returned G9a block 1.3µM*, JMJD2A Tudor 1.1µM*, BAZ2B inh inconclusive, Sfp inh 1.3µM* and HP1b binding inh 3.2µM*.
`Cc1[nH]c(=S)c(C#N)c(C)c1C(=O)Nc1ccccc1` gave G9a block 1.3µM*, JMJD2A Tudor 8.9µM*, BAZ2B inh -4%, Sfp inh 45µM* and HP1b binding inh inconclusive.
NC(=O)CC[C@@H]1NC(=O)[C@@H]2CCCN2C(=O)c2cc([N+](=O)[O-])cc(I)c2NCCCC[C@@H](C(=O)NC(CC(=O)O)C(N)=O)NC1=O (some centres undefined) was read as G9a block 56µM*, JMJD2A Tudor -22%, BAZ2B inh -25%, Sfp inh 17% and HP1b binding inh 42%.
Screening COc1ccc(CNC(=O)CCCn2ccc3cc(S(=O)(=O)N4CCCC4)ccc32)cc1 returned G9a block 19%, JMJD2A Tudor -25%, BAZ2B inh -37%, Sfp inh 2% and HP1b binding inh 27%.
`CCOc1ccccc1NC(=S)Nc1ccccc1F` gave G9a block 13%[59 µM], JMJD2A Tudor -9%, BAZ2B inh 9%, Sfp inh inconclusive and HP1b binding inh 20%.
CC(C)(C)C(=O)Nc1ccc2c(c1)OCCOCCOc1cc(NC(=O)C(C)(C)C)ccc1OCCOCCO2 was read as G9a block 3%, JMJD2A Tudor -8%, BAZ2B inh -12%, Sfp inh 30% and HP1b binding inh 39%.
`O=C(O)COc1ccc(/C=N/n2c(COc3ccccc3)nc3ccccc3c2=O)cc1` gave G9a block inconclusive, JMJD2A Tudor -13%, BAZ2B inh 8%, Sfp inh 26% and HP1b binding inh 23%.
For O=C(CSc1cccc[n+]1[O-])Nc1ccc2c(c1)OCO2 the results were G9a block 50µM*, JMJD2A Tudor -6%, BAZ2B inh -12%, Sfp inh -3% and HP1b binding inh 48%.
Screening COc1ccc(N2CCN(C(c3cccs3)c3nnnn3C3CCCC3)CC2)cc1 (centres undefined) returned G9a block inconclusive, JMJD2A Tudor inconclusive, BAZ2B inh inconclusive, Sfp inh 12% and HP1b binding inh -27%.

Screening results from PubChem.
